Test [1] is described as follows: Wnt pathway potentiators raising nuclear beta-catenin – imaging, WNT3A-conditioned medium, mouse C2C12, NPC library, primary screen (AID 1117326; in the data active = nuclear beta-catenin stimulation mostly above about 4.2%, no sharp cut-off; inactive = mostly below about 10%). The settings on record: stronger effect = higher value.
A short description of test [2]: stimulators of insulin release from INS-1E, primary screen, cell-based, 5 mM glucose, NPC library (AID 1117329). To be noted: rat INS-1E insulin secretion, at 10 µM, stronger effect = higher value.
The nature of test [3]: growth inhibition of GSK3B-pretreated HCT116 cells – cell-based, CellTiter-Glo, 0.2 to 20 µM (AID 1117336;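 active = compounds lowering colon cancer cell viability after pretreatment blocking the GSK3B kinase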). The settings on record: HCT116 viability after GSK3B inhibitor, at 20 µM, stronger effect = higher value. For orientation: In ATP-based viability assays light output follows the ATP content of the culture.
Test [4] in a line: inhibition of endothelial tube formation, primary screen, imaging, VEGF stimulated, CD31 staining, tube area, NPC library (AID 1117340;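 active = compound that reduces growth-factor-driven endothelial tube area in a mixed cell culture, no cutoff stated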). To be noted: VEGF-stimulated ADSC/ECFC co-culture, at 10 µM, stronger effect = higher value.
Test [5] is described as follows: GLP1 release stimulators, primary, NCI-H716, NPC library (AID 1117341;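 active = compound raises GLP1 secretion from the human gut endocrine cells, with no numeric limit stated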). To be noted: NCI-H716 cells, at 10 µM, stronger effect = higher value.
A short description of test [6]: HCT116 colon cancer cell growth inhibition, primary screen, CellTiter-Glo luminescence, NPC library (AID 1117342;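 active = compounds that lower survival of HCT116 colon cancer cells in the luminescence readout, no numeric limit stated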). The settings on record: at 20 µM (top of the series).
Test [7] can be described thus: reduced SW480 viability measured with CellTiter-Glo, NPC library, primary (AID 1117343;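 active = compounds that lower viability of the colon cancer cells in the luminescence readout, with no numeric limit stated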). The settings on record: CellTiter-Glo luminescence; at 20 µM (top of the series) unless noted.
The nature of test [8]: NPC library primary testing for decreased DLD-1 cell viability via CellTiter-Glo (AID 1117346;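 active = compounds that lower survival of DLD-1 colon cancer cells in the luminescence readout, no cutoff given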). The settings on record: DLD-1 viability, CellTiter-Glo luminescence; at 20 µM (top of the series).
Test [9] in a line: MELAS cybrid and Rieske KO viability enhancers – cell-based, MELAS cybrids, Rieske KO mouse fibroblasts, CellTiter-Glo, primary screen (AID 1508586;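 active = mean z-score across replicates of 1.96 or higher in either the MELAS or the Rieske mutant cell line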;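 also: z relative to plate mean and SD of compound and empty wells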). To be noted: low glucose.
Test [10] has as its target Mitogen-activated protein kinase 7 (Homo sapiens) (UniProt Q13164). Briefly: Gal4-ERK5 driven luciferase induction – cell-based, HTS, primary screen (AID 1508626;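 active = luciferase signal above three times the same-plate solvent-only control wells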;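 also: luciferase driven by Gal4-ERK5 fusion binding five Gal4 sites before minimal TATA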). The settings on record: HeLa Gal4-ERK5 transactivation, 18 h, at 5 µM, stronger effect = higher value.
Test [11] in a line: compounds altering viability of human ES cells (AID 493140; call rule not given here;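 also: cells exposed to compounds for four days before counting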). The settings on record: human embryonic stem cell survival screen; stronger effect = higher value.
The target of test [12] is NAD(+) hydrolase SARM1 (Homo sapiens) (UniProt Q6SZW1). Briefly: blocking NAD cleavage by SARM1 SAM-TIR – cell lysate, NAD-Glo luminescence (AID 1508614;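 active = compound whose remaining NAD level is above about 45 nM, limit read from the data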;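 also: higher remaining NAD means stronger inhibition of SARM1 NADase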). To be noted: SAM-TIR HEK293T lysate NADase, at 1 µM, stronger effect = higher value.
Chain of NAD(+) hydrolase SARM1 (Homo sapiens) (Q6SZW1 whole entry, looked up): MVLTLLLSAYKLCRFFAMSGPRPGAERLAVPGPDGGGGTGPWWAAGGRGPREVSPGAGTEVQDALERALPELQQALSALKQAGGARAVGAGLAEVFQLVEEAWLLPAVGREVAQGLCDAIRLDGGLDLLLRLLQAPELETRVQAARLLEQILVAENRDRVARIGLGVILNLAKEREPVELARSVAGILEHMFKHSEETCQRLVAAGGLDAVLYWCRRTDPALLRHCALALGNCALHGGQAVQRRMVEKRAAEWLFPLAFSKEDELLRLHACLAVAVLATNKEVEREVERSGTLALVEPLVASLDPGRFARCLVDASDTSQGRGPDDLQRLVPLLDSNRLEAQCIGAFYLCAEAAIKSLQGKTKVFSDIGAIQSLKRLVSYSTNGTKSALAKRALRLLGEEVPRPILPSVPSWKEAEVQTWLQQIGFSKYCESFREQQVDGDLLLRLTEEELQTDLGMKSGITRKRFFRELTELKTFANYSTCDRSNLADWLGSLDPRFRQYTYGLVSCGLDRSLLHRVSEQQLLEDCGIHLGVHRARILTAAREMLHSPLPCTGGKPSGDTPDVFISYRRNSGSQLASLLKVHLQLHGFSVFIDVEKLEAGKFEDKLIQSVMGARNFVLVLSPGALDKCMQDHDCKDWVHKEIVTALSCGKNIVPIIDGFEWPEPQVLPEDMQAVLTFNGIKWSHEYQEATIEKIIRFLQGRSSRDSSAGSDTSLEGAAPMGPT
Test [13] in a line: blockers of cellular phospholipid synthesis – cell-based, LOPAC library, screen 4, primary screen (AID 1347384; call rule not given here). The settings on record: animal cells, phospholipid biosynthesis inhibition screen; at 10 µM.
Test [14] deals with ATP-dependent translocase ABCB1 (Homo sapiens) (UniProt P08183). Description: P-glycoprotein substrate transport blockade – cell-based (AID 377; in the data active = fluorescence slope change above about 50%). To be noted: MDR1-expressing cells, fluorescent substrate accumulation slope; stronger effect = higher value; concentration not given here.
Chain of ATP-dependent translocase ABCB1 (Homo sapiens) (P08183 whole entry, looked up): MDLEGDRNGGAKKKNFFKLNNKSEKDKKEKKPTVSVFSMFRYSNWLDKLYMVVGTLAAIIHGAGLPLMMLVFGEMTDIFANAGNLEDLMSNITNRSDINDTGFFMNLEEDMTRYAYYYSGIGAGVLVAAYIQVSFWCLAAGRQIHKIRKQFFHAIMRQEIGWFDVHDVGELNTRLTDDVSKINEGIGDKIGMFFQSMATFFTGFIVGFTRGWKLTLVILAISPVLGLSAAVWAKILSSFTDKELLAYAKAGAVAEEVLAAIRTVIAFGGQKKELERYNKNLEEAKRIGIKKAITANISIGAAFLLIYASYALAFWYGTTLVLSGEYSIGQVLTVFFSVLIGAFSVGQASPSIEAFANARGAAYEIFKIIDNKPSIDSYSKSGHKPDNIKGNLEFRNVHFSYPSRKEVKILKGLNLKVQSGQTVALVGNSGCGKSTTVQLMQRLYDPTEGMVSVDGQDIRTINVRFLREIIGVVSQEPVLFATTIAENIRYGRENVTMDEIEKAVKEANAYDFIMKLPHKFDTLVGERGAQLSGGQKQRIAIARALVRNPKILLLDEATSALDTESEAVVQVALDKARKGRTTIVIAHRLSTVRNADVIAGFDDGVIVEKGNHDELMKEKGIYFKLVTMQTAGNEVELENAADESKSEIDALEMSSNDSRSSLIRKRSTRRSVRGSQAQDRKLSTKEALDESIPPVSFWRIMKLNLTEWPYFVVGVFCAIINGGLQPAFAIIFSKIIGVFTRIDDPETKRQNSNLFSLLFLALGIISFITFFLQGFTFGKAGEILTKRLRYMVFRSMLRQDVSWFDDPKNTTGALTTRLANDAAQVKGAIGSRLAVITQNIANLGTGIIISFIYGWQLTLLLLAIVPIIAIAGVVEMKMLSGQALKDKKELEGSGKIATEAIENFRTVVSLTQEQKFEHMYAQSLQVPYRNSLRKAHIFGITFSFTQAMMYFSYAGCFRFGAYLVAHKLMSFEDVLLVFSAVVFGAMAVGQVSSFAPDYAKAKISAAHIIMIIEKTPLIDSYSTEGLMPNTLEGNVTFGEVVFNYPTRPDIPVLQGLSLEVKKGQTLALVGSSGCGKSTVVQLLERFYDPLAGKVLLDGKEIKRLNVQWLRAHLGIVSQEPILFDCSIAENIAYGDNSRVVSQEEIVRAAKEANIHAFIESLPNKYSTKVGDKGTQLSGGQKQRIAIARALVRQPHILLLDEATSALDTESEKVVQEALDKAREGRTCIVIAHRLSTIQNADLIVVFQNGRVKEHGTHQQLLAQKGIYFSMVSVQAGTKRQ
Test [15] is described as follows: compounds altering circadian rhythm period length – cell-based, LOPAC library, luminescence reporter (AID 2774; call rule not given here;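 also: values are relative to mean of DMSO wells on each plate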). To be noted: circadian reporter cells, at 7 µM, actives lie on both sides.
The nature of test [16]: EMT-state selective cytotoxicity in co-culture – imaging, PC-3E GFP, TEM4-18 mCherry, primary screen (AID 1345086;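 active = compounds killing one labelled cell type while sparing the other, by normalised counts and ratio limits, not self-fluorescent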;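 as to all read-outs here: cells exposed to compound for 72 h before imaging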;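 as to red/green cell ratio (normalised): normalised mesenchymal count divided by normalised epithelial count so high means epithelial killing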). The settings on record: PC-3E GFP / TEM4-18 mCherry co-culture, imaging cell counts, at 1 µM; for red/green cell ratio (normalised): actives lie on both sides, counts scaled to control wells, 1 = unselective.
The nature of test [17]: galactose survival enhancers in mitochondrial complex I cybrids – cell-based, galactose medium, ATP luminescence, primary screen (AID 1645843;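 active = z-score of at least 1.8 in each of two replicates, scored against plate mean and spread of sample wells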;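 also: positive z means more ATP and so rescue of galactose-driven cybrid death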). To be noted: complex I mutant cybrid cells, 72 h, stronger effect = higher value.
Where [18] appears, read: MELAS cybrid survival, CellTiter-Glo 48 h, stronger effect = higher value.
Setting [19] is: Rieske KO mouse fibroblast survival, CellTiter-Glo 72 h.
Setting [20] is: measured here: epithelial PC-3E GFP cell survival.
The mark [21] stands for this setting: measured here: mesenchymal TEM4-18 mCherry cell survival.

Structures are written as SMILES. Inconclusive results are not listed. The source made the active and inactive calls.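 The calls were made as follows, unless noted: active = compound raises insulin release from rat beta cells at 5 mM glucose, no numeric limit stated; inactive = the rest.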

We go through ten compounds from PubChem BioAssay.

Chain of Mitogen-activated protein kinase 7 (Homo sapiens) (Q13164 whole entry, looked up, the tested form may be a part): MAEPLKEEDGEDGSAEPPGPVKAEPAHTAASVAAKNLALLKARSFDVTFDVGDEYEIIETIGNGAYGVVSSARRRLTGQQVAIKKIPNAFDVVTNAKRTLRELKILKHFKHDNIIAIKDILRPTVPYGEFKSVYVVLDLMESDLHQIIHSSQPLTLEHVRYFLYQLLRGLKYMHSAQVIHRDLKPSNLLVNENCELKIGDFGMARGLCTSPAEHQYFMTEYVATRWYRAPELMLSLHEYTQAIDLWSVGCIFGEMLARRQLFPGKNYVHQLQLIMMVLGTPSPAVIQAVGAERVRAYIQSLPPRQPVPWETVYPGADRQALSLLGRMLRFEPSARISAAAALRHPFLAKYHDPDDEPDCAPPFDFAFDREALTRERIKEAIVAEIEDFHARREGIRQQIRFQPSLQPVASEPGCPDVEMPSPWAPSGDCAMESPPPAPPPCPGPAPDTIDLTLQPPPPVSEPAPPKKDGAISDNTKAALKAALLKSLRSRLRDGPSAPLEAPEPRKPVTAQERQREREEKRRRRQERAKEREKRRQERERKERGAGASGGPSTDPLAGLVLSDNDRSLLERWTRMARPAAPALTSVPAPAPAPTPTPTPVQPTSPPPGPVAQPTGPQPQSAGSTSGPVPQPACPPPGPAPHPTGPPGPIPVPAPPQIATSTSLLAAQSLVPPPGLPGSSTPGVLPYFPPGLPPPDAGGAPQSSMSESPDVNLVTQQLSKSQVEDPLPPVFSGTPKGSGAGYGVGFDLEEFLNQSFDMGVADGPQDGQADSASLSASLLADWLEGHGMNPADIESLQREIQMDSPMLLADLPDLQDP

On to `CCOC(=O)[C@@](C)(N)Cc1ccc(O)c(O)c1`, for which the nuclear beta-catenin stimulation in test [1] (at 10 µM) was 0.6% (inactive); in test [1] (stimulation, at 2 µM), -0.5%. For the same compound, the insulin secretion stimulation in test [2] is 2.8% (inactive). In addition, the viability decrease in test [3] is 37.5% (inactive). In test [4], the tube area decrease was -1.8% (inactive). The GLP1 secretion stimulation in test [5] is -2.3% (inactive). Besides, in [6], the inhibition of viability was 20% (inactive). For the same compound, the values for the viability decrease (inhibition) in [7] and in [8] were 65% (active) and 17.2% (inactive), respectively. Also, the z-score in test [9] (setting [18]) was -1.64 (inactive); in test [9] (setting [19]), -0.614. For the same compound, the luciferase signal in test [10] is 92 AU (inactive).
Turning to `O=C(OCCOCCO)c1ccccc1Nc1cccc(C(F)(F)F)c1`, the survival in [11] is 2.08 (inactive). For the same compound, the nuclear beta-catenin stimulation is -1.7% (inactive) in test [1] (at 10 µM) and -0.5% in test [1] (stimulation, at 2 µM). Moreover, the insulin secretion stimulation in test [2] is 0.3% (inactive). Further, the viability decrease in [3] is 79.4% (active). Also, the tube area decrease in test [4] is 13.5% (inactive). Further, in [5], the GLP1 secretion stimulation was -1.6% (inactive). For the same compound, the inhibition of viability in test [6] is 81.8% (active). For the same compound, the viability decrease (inhibition) in test [7] was 54.2% (active); in test [8] it was 45.7% (inactive). Also, the z-score in test [9] (setting [18]) is 0.681 (inactive); in test [9] (setting [19]) it was 0.111.
With `Cc1nc2ccccc2n1Cc1ccc(Cl)cc1`, the nuclear beta-catenin stimulation in test [1] (at 10 µM) was 1.3% (inactive); in [1] (stimulation, at 2 µM), 1.1%. Besides, the insulin secretion stimulation in [2] is -3.2% (inactive). In addition, the viability decrease in test [3] was 52.8% (active). Moreover, the tube area decrease in test [4] was 62% (active). Besides, the GLP1 secretion stimulation in test [5] was -1.7% (inactive). In test [6], the inhibition of viability was 45.2% (inactive). In addition, the viability decrease (inhibition) in test [7] is 74% (active); in test [8], 40.1% (inactive). Moreover, in [12], the remaining NAD is 10 nM (inactive).
For `Nc1c[n+](N2CCOCC2)no1`, the nuclear beta-catenin stimulation was 0.4% (inactive) in [1] (at 10 µM) and -0.3% in test [1] (stimulation, at 2 µM). Further, in test [2], the insulin secretion stimulation is -1.7% (inactive). Besides, the viability decrease in test [3] was 15.5% (inactive). The tube area decrease in test [4] is -10.8% (inactive). The GLP1 secretion stimulation in test [5] is -2.6% (inactive). Further, the inhibition of viability in test [6] was -13.8% (inactive). In addition, the figures for the viability decrease (inhibition) in [7] and in test [8] were 66.6% (active) and 20.6% (inactive), respectively. The compound was called inactive in test [13].
With `NC(=O)C(c1ccccc1)(c1ccccc1)[C@@H]1CCN(CCc2ccc3c(c2)CCO3)C1`, the nuclear beta-catenin stimulation in [1] (at 10 µM) is 0.1% (inactive); in test [1] (stimulation, at 2 µM), 1.7%. In test [2], the insulin secretion stimulation was 16% (inactive). Further, the viability decrease in [3] is -129% (inactive). Also, in test [4], the tube area decrease was 25.4% (inactive). Besides, the GLP1 secretion stimulation in [5] is 0.9% (inactive). The inhibition of viability in test [6] was 35.1% (inactive). Also, the viability decrease (inhibition) in test [7] is 22.8% (inactive); in [8], 12.4% (inactive). The figures for the z-score in test [9] (setting [18]) and in test [9] (setting [19]) were -1.84 (inactive) and -1.37, respectively. The remaining NAD in [12] was 10 nM (inactive). In addition, the luciferase signal in test [10] was 108 AU (inactive).
With `C[C@]12CCC(=O)C=C1CC[C@H]1[C@@H]3CC[C@](O)(C(=O)CO)[C@@]3(C)C[C@H](O)[C@@]12F`, the fluorescence slope change in test [14] is 9.8% (inactive).
For the compound `C[C@@H]1CCC[C@H](C)N1`, in test [14], the fluorescence slope change was 9.9% (inactive). Further, the survival in test [11] is 4.42 (inactive).
In the case of `CCCn1cnc2c1c(=O)n(CCCCC(C)=O)c(=O)n2C`, in test [15], the period change is 0.185 h (inactive). In addition, in test [16], the red/green cell ratio (normalised) is 0.84 (inactive). For the same compound, the normalised cell number in test [16] (setting [20]) is 1.14; in [16] (setting [21]), 0.96. Further, the z-score in test [17] is 0.675 (inactive).
Take `CN(C)CCCO[C@@H]1[C@H]2OC(C)(C)O[C@H]2O[C@@H]1C(O)CO` (some centres undefined): the period change in [15] was -0.08 h (inactive).
Regarding `CCN(CC)C(=O)c1cccnc1`, in test [16], the red/green cell ratio (normalised) was 1.14 (inactive). Also, the normalised cell number was 0.99 in [16] (setting [20]) and 1.13 in test [16] (setting [21]).
